The full ranking holds about 8,300 sequences; the median of “log2 fold change of degron read counts, EGFP-low vs EGFP+ sorted cells (limma voom), compound-induced degradation” is about -1.1, and the highest 2% start at about 3.2. The entries come from a sample that favours the highest values as a whole.
Target: T1, CRBN, Q96SW2
T1 chain: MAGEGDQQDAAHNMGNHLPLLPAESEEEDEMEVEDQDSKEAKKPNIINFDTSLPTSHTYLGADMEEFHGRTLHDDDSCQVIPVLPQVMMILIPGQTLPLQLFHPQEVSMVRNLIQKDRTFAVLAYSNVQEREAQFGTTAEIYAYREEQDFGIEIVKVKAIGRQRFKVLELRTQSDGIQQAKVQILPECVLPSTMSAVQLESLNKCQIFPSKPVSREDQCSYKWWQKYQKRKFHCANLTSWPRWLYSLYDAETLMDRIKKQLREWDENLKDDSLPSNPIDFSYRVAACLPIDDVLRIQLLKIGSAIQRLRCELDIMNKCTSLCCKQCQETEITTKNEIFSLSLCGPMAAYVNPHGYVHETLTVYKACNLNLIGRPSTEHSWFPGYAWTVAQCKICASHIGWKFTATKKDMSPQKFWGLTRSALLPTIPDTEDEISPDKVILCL
Assay: log2 fold change of degron read counts, EGFP-low vs EGFP+ sorted cells (limma voom), compound-induced degradation; higher = more compound-induced degradation of the degron-EGFP fusion; degrons are variants of IKZF1/3 zinc finger 2; compound dose not given here
Details: Jurkat, 18 h

[1] = compound: compound 19 (5-tert-butyl-thalidomide)
[2] = compound: compound 22 (5-morpholino-thalidomide)
[3] = compound: compound 33 (diphenyl IMiD analogue)
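Also: pooled lentiviral library of zinc finger degron-EGFP fusions in mCherry-positive Jurkat cells, FACS-sorted after compound exposure, with degron abundance counted by next-generation sequencing.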

| Sequence | log2 fold change of degron read counts [1] | log2 fold change of degron read counts [2] | log2 fold change of degron read counts [3] | log2 fold change of degron read counts (compound: thalidomide) |
| --- | --- | --- | --- | --- |
| FVCDVCGAQFTQKGNLLRHIKL [46F_47V_49D_50V_52G_53A_54Q_55F_67L_, Q9UKT9] | -1.63 | 0.889 | 1.87 | 0.809 |
| FECDVCGAQFTQKGNLLRHIKL [46F_47E_49D_50V_52G_53A_54Q_55F_67L_, Q9UKT9] | -2.41 | -2.69 | -1.62 | -0.629 |
| FHCDVCGAQFTQKGNLLRHIKL [46F_47H_49D_50V_52G_53A_54Q_55F_67L_, Q9UKT9] | -0.281 | 0.385 | -0.661 | -1.69 |
| FYCDVCGAQFTQKGNLLRHIKL [46F_47Y_49D_50V_52G_53A_54Q_55F_67L_, Q9UKT9] | 2.41 | 3.24 | 1.63 | -0.781 |
| FQCDVCGAQFTQKGNLLRHIKL [46F_47Q_49D_50V_52G_53A_54Q_55F_67L_, Q9UKT9] | -1.59 | 0.635 | 0.642 | 2.41 |
| FWCDVCGAQFTQKGNLLRHIKL [46F_47W_49D_50V_52G_53A_54Q_55F_67L_, Q9UKT9] | 2.68 | 3.85 | 1.36 | -0.531 |
| FGCPQCGAFFTQKGNLLRHIKL [46F_47G_49P_50Q_52G_53A_54F_55F_67L_, Q9UKT9] | -0.126 | -1.28 | 2.09 | -1.62 |
| FRCSVCGHMFTQKGNLLRHIKL [46F_47R_49S_50V_52G_53H_54M_55F_67L_, Q9UKT9] | -2.17 | -2.3 | -2.41 | -2.23 |
| FVCNVCGAWFTQKGNLLRHIKL [46F_47V_49N_50V_52G_53A_54W_55F_67L_, Q9UKT9] | -2.28 | -1.99 | -1.2 | -1.25 |
| LTCNQCGFLCTQKGNLLRHIKL [46L_47T_49N_50Q_52G_53F_54L_55C_67L_, Q9UKT9] | -2.17 | -2.63 | -2.25 | -1.91 |
| FQCPVCGAGFTQKGNLLRHIKL [46F_47Q_49P_50V_52G_53A_54G_55F_67L_, Q9UKT9] | 2.21 | 2.03 | 1.81 | 3.38 |
| FCCPVCGAGFTQKGNLLRHIKL [46F_47C_49P_50V_52G_53A_54G_55F_67L_, Q9UKT9] | 2.96 | 1.65 | 1.8 | 1.26 |
| FGCPVCGAGFTQKGNLLRHIKL [46F_47G_49P_50V_52G_53A_54G_55F_67L_, Q9UKT9] | 3.26 | 1.13 | 2.32 | 0.332 |
| FFCPVCGAGFTQKGNLLRHIKL [46F_47F_49P_50V_52G_53A_54G_55F_67L_, Q9UKT9] | 3.15 | 2.03 | 1.8 | 0.528 |
| FHCPVCGAGFTQKGNLLRHIKL [46F_47H_49P_50V_52G_53A_54G_55F_67L_, Q9UKT9] | 2.85 | 1.03 | 2.35 | -0.326 |
| FRCPVCGAGFTQKGNLLRHIKL [46F_47R_49P_50V_52G_53A_54G_55F_67L_, Q9UKT9] | 2.32 | 1.95 | 2.25 | 1.72 |
| FVCPVCGAGFTQKGNLLRHIKL [46F_47V_49P_50V_52G_53A_54G_55F_67L_, Q9UKT9] | 0.554 | 2.67 | 1.71 | 2.79 |

| Sequence | log2 fold change of degron read counts [1] | log2 fold change of degron read counts [2] | log2 fold change of degron read counts [3] | log2 fold change of degron read counts (compound: thalidomide) |
| --- | --- | --- | --- | --- |
| FYCPVCGAGFTQKGNLLRHIKL [46F_47Y_49P_50V_52G_53A_54G_55F_67L_, Q9UKT9] | 3.05 | 2.07 | 2.22 | -0.0832 |
| FACPVCGAGFTQKGNLLRHIKL [46F_47A_49P_50V_52G_53A_54G_55F_67L_, Q9UKT9] | 3.42 | 1.04 | 0.678 | 0.677 |
| LHCNQCGFWCTQKGNLLRHIKL [46L_47H_49N_50Q_52G_53F_54W_55C_67L_, Q9UKT9] | -0.827 | -1.3 | -1.08 | -0.88 |
| FRCPICGHHFTQKGNLLRHIKL [46F_47R_49P_50I_52G_53H_54H_55F_67L_, Q9UKT9] | -2.39 | -2.52 | -1.52 | -1.56 |
| FTCEICGANFTQKGNLLRHIKL [46F_47T_49E_50I_52G_53A_54N_55F_67L_, Q9UKT9] | 0.227 | 1.78 | 1.46 | 2.43 |
| FGCEICGANFTQKGNLLRHIKL [46F_47G_49E_50I_52G_53A_54N_55F_67L_, Q9UKT9] | 1.01 | 0.765 | 1.12 | 0.771 |
| FWCEICGANFTQKGNLLRHIKL [46F_47W_49E_50I_52G_53A_54N_55F_67L_, Q9UKT9] | 3.41 | 3.78 | 2.28 | 1.57 |
| FECEICGANFTQKGNLLRHIKL [46F_47E_49E_50I_52G_53A_54N_55F_67L_, Q9UKT9] | 0.0673 | -1.05 | 2.35 | 2.43 |
| FQCEICGANFTQKGNLLRHIKL [46F_47Q_49E_50I_52G_53A_54N_55F_67L_, Q9UKT9] | 0.735 | 1.47 | 1.94 | 3.59 |
| FYCEICGANFTQKGNLLRHIKL [46F_47Y_49E_50I_52G_53A_54N_55F_67L_, Q9UKT9] | 3.74 | 3.68 | 2.63 | 1.54 |
| FSCEICGANFTQKGNLLRHIKL [46F_47S_49E_50I_52G_53A_54N_55F_67L_, Q9UKT9] | 2.11 | 1.59 | 1.31 | 0.441 |
| FKCEICGANFTQKGNLLRHIKL [46F_47K_49E_50I_52G_53A_54N_55F_67L_, Q9UKT9] | -1.06 | -1.95 | -2.41 | -0.806 |
| FFCEICGANFTQKGNLLRHIKL [46F_47F_49E_50I_52G_53A_54N_55F_67L_, Q9UKT9] | 3.08 | 3.63 | 1.75 | 1.6 |
| FACEICGANFTQKGNLLRHIKL [46F_47A_49E_50I_52G_53A_54N_55F_67L_, Q9UKT9] | 2.93 | 1.89 | 1.07 | 0.575 |
| FNCEICGANFTQKGNLLRHIKL [46F_47N_49E_50I_52G_53A_54N_55F_67L_, Q9UKT9] | 2.42 | 0.457 | -0.158 | -0.463 |
| FLCEICGANFTQKGNLLRHIKL [46F_47L_49E_50I_52G_53A_54N_55F_67L_, Q9UKT9] | 0.58 | -0.667 | 1.21 | 1.75 |

From the supplement of paper PMC12645437, “Orthogonal IMiD-Degron Pairs Induce Selective Protein Degradation in Cells” (ACS Chemical Biology, 2025)
